About 3,500 (1.8%) of roughly 190,000 compounds were called active. What follows is part of a selection rich in actives, with near analogues and random picks from the rest. Values without a mark were called inactive.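 The calls were made as follows: active = inhibition above a set limit, 3 SD over mean compound inhibition (cut at about 8.4% in these data); inactive = the rest.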
Experiment: inhibitors of the yeast RAM network, primary screen, dse1pr::URA3 reporter, 5-FOA selection (AID 868);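 also: 0% = DMSO-only wells with no growth and 100% = 10 µM 1-NA-PP1 full growth; inhibition rescues growth on 5-FOA so higher OD means more RAM inhibition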
Conditions: S. cerevisiae dse1pr::URA3 reporter, 5-FOA growth OD615, 2 d; at 50 µM; hits give high values; analog-sensitive cbk1-as2 kinase mutant strain

Row | SMILES | inhibition
1 | O=c1c([N+](=O)[O-])cccn1Cc1ccc(F)cc1Cl | -0.54%
2 | CSc1c(SCc2ccccc2)cnn(Cc2ccccc2)c1=O | 1.14%
3 | O=c1oc(/C=C/c2ccccc2)nc2ccccc12 | 1.38%
4 | COc1ccc(/C=C/C(=O)OCC(=O)Nc2cccc(Oc3ccccc3)c2)c(OC)c1 | 16.7% (active)
5 | FC(F)(F)c1cnc(Oc2ccccc2-c2nnc(-c3ccc(Cl)cc3)o2)c(Cl)c1 | 4.37%
6 | COc1ccccc1CNC(=O)CCn1c(=O)sc2ccccc21 | 8.77% (active)
7 | COc1ccccc1C1CC(=O)n2c(nc(-c3ccccc3)c2-c2ccccc2)S1 (stereo not given) | 8.41% (active)
8 | O=C(O)/C=C/c1cn(Cc2ccccc2)nc1-c1cccs1 | 4%
9 | CCCCNC(=O)c1c[nH]c2ccc(S(=O)(=O)Nc3ccc(OCC)cc3)cc2c1=O | 5.33%
10 | CCc1ccccc1NC(=S)N(CCN1CCCCCC1)Cc1ccco1 | -0.63%
11 | Nc1ncnc(Nc2cccc(Cl)c2Cl)n1 | 0.27%
12 | COc1ccc2oc(-c3cccc(NC(=O)CSc4ccc(Cl)cc4)c3)nc2c1 | 10.3% (active)
13 | O=C(COc1ccccc1)Nc1ccc(N2CCN(C(=O)c3cccs3)CC2)cc1 | 6.82%
14 | Cn1c(-c2ccc(F)cc2)cnc1SCC(=O)NCc1ccco1 | 1.92%
15 | O=C(CSCC(=O)Nc1cccc([N+](=O)[O-])c1)Nc1ccccc1 | 0.64%
16 | O=[N+]([O-])c1ccc2oc(-c3cccc(O)c3)nc2c1 | 13.2% (active)
17 | COc1ccc(-c2nc3cc([N+](=O)[O-])ccc3o2)cc1OC | 1.49%
18 | Cc1ccc(-c2csc3nnc(SCC(=O)NCc4ccco4)n23)cc1 | 0.13%
19 | COC(=O)Cc1csc(/N=C/c2c(O)n(-c3cccc(C(F)(F)F)c3)c(=O)c3ccccc23)n1 | 8.86% (active)
20 | CCOC(=O)c1sc2nc(CSCC(=O)OCc3ccc(C(=O)OC)o3)[nH]c(=O)c2c1C | 12.6% (active)

Row | SMILES | inhibition
21 | O=C(O)c1n[nH]nc1-c1ccccc1 | 0.27%
22 | COC(=O)[C@H](C)[C@H]1C[C@]1(C)[C@H](NC(=O)OCc1ccccc1)c1ccccc1 | 8.31%
23 | CCCCn1ccnc1C(=O)c1cccc(S(=O)(=O)N2c3ccccc3CC2C)c1 (stereo not given) | 11.4% (active)
24 | CCOC(=O)C1=C(C)N=C2c3ccccc3C(=O)C2C1c1ccc(Br)cc1 (stereo not given) | 1.62%
25 | Cc1ccsc1C1C(C#N)=C(N)OC2=C1C(=O)CC(C)(C)C2 (stereo not given) | 1.24%
26 | C=CCOc1c(CNn2cn[nH]c2=S)cccc1OC | 0.75%
27 | O=C(/C=C/c1ccc2c(c1)OCO2)NCc1cn2cc(Cl)ccc2n1 | 3.64%
28 | CCOC(=O)CSC1=C(C#N)C(c2sccc2C)CC(=O)N1 (stereo not given) | 0%
29 | Cc1c(Nc2cc(N3CCCC(C)C3)c3nonc3c2[N+](=O)[O-])c(=O)n(-c2ccccc2)n1C (stereo not given) | 8.7% (active)
30 | Cc1cccc(CC(=O)Nc2c3c(nn2-c2cccc(Cl)c2)CS(=O)C3)c1 (stereo not given) | 9.78% (active)
31 | CCCCCOc1ccc(CSC2=NCCN2)cc1[N+](=O)[O-] | -0.98%
32 | NC(=O)C[n+]1cccc(C(N)=O)c1 | 1.51%
33 | Fc1ccc(-c2nnc(CSc3nnc(-c4ccc5c(c4)OCO5)o3)o2)cc1 | 3.54%
34 | CCCCOC(=O)Nc1sc2nc(C)cc(C)c2c1-n1cccc1 | 9.53% (active)
35 | CCN(CC)c1nc(-c2ccccc2)cc(C(F)(F)F)c1C#N | 10.8% (active)
36 | O=C(CCC(=O)c1cccs1)NCc1ccccc1 | 1.52%
37 | CCCCc1nc(NCCN)c(C#N)c2c1CSC(C)(C)C2 | 1.35%
38 | CCN(CC(=O)NCc1cccs1)C(=O)c1ccccc1F | 1.03%
39 | O=C1CCC(CCC(=O)N2CCCC(C(=O)c3ccc(Cl)cc3)C2)=NN1 (stereo not given) | 2.49%
40 | COc1ccc(Cl)cc1C(=O)NNC(=S)NC1CCCC1 | 0%

Row | SMILES | inhibition
41 | O=C(c1ccc(Cl)c([N+](=O)[O-])c1)N1CCN(c2ccccc2)CC1 | -1.05%
42 | N#C/C(=C\c1ccccc1C(F)(F)F)C(=O)Nc1ccccc1F | 1.21%
43 | C=CCn1c(SCn2nnc3ccccc3c2=O)nnc1-c1ccc(Cl)cc1 | 1.52%
44 | COc1cccc(NC(=S)N(CCc2c(C)[nH]c3ccccc23)Cc2ccco2)c1 | 7.14%
45 | O=C(Nc1ccn(Cc2ccccc2F)n1)c1ccc(COc2ccc(Cl)cc2Cl)o1 | 9.18% (active)
46 | COc1cccc(NC(=S)NCc2ccco2)c1 | -0.52%
47 | COc1cc(N2C(=O)c3ccccc3C2=O)c(Cl)cc1C(=O)OCC(=O)N1CCOCC1 | 0.61%
48 | CC(C(=O)NC1CCCC1)N(c1ccc(Oc2ccccc2)cc1)S(C)(=O)=O (stereo not given) | -0.13%
49 | O=C(OCc1nnc(-c2ccccc2)o1)c1ccc2c(c1)C(=O)N(CCc1ccccc1)C2=O | 4.12%
50 | Cc1ccc(OCCCn2c(=O)oc3ccccc32)cc1 | 0.62%
51 | Cc1ccccc1Nc1nc(N)nc(CSc2ccccc2)n1 | -0.26%
52 | COc1ccc2c(c1)CCc1c(C(=O)Nc3c(C)n(C)n(-c4ccccc4)c3=O)noc1-2 | 3.23%
53 | CC(=O)c1cccc(-n2nnnc2SCC(=O)NNC(=O)C2CCCCC2)c1 | 3.03%
54 | CCN(CC)S(=O)(=O)c1ccc(N(C)Cc2cccc(OC)c2OC)nc1 | 2.24%
55 | O=C(NCCc1ccc(F)cc1)c1n[nH]c2ccccc12 | -0.97%
56 | Cc1ccc(NC(=O)c2ccn(C(=O)Nc3ccccc3)n2)c(C)c1 | 1.13%
57 | N#Cc1nc(Cc2ccccc2)oc1NCCc1ccccc1 | 2.28%
58 | COC(=O)C(C)NC(=O)COc1ccc2ccccc2c1 (stereo not given) | 1.01%
59 | C/C(=C\c1ccco1)C1Nc2cccc3cccc(c23)N1 | 8.69% (active)
60 | CCSc1nc(-c2ccc(OC)cc2)cc(-c2ccc(OC)cc2)c1C#N | 6.16%
